The text below walks through data of article PMC4081100, “A DNA-binding-site landscape and regulatory network analysis for NAC transcription factors in Arabidopsis thaliana”.

What all share (experiment): universal protein binding microarray (PBM); transcription factors of Arabidopsis thaliana; high values mean tight binding
Conditions in all cases: protein: recombinant; tags: GST; chain copies: 2; dsDNA, one strand shown

One assay deals with T1, GST-ANAC092(1-176) (Arabidopsis thaliana, UniProt Q9FKA0 1-176).
T1 sequence: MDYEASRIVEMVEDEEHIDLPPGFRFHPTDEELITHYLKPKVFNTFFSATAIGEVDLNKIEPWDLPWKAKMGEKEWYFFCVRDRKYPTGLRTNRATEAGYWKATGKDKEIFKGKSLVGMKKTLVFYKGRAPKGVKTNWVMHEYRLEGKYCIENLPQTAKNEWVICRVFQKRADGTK
In short, it runs like this:
(§1)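 GST-tagged NAC-domain, full-length or DNA-binding-domain proteins were induced in cells, with zinc acetate added for zinc-finger proteins. They were purified on glutathione–Sepharose 4B and quantified by A280 or anti-GST western blot. Each was applied at 200 to 500 nM final, in duplicate, to custom all-10-mer Agilent 4 × 180K arrays made double-stranded by primer extension, with gapped and ungapped 8-mers scored. Binding is the normalised enrichment score (E-score).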

The next assay deals with GST-NTL6(1-168) (Arabidopsis thaliana, UniProt Q9SCK6 1-168). In short, it runs like this: as §1
GST-NTL6(1-168), sequence (Q9SCK6 1-168): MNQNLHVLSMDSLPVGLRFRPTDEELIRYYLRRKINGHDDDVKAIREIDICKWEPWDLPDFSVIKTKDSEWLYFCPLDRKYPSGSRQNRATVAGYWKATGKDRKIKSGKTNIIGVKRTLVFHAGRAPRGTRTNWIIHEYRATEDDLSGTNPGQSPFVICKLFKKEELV
For a further assay, the target named is T2, GST-ANAC019 NAC domain (Arabidopsis thaliana, UniProt Q9C932 14-162).
T2 sequence: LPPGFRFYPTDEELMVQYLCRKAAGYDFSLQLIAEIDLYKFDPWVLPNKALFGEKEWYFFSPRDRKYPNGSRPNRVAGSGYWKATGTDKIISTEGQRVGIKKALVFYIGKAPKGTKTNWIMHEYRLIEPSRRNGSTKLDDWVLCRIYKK
In short, it runs like this:
as §1

In the next assay the target is T3, GST-ANAC055(1-171) (Arabidopsis thaliana, UniProt Q9LDY8 1-171).
T3 sequence: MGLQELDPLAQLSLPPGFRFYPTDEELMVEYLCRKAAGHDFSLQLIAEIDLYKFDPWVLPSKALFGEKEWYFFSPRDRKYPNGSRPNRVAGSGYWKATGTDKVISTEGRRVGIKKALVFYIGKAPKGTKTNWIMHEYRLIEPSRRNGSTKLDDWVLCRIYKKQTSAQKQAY
The gist of the method: as §1

In a further assay the target is T4, GST-ATAF1 NAC domain (Arabidopsis thaliana, UniProt Q39013 7-158).
T4 sequence: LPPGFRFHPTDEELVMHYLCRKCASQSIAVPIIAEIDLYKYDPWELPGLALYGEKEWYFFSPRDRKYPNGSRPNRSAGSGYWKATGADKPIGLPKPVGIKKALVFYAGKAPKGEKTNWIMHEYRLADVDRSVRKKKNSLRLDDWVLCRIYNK
In short, it runs like this:
as §1

Assay [1] has as its target T5, GST-ANAC092(1-285) full length (Arabidopsis thaliana, UniProt Q9FKA0 1-285).
T5 sequence: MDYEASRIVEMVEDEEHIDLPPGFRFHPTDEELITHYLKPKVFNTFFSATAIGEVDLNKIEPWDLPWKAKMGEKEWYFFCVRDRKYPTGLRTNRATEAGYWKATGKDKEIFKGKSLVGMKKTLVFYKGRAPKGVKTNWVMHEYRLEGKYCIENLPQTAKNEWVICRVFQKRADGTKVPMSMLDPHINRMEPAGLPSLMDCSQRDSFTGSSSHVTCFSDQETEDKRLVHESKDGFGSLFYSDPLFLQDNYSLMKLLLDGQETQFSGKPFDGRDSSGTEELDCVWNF
The gist of the method: as §1

A further assay deals with T6, GST-NST2(1-184) (Arabidopsis thaliana, UniProt Q9M274 1-184).
T6 sequence: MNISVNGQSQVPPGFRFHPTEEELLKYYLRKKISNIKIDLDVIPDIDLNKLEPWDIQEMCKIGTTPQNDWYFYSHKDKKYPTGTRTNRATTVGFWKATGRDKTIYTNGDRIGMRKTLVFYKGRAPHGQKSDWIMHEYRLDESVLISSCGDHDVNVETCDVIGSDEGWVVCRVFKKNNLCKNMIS
In short, it runs like this:
as §1

For another assay, the target named is T7, GST-NTL8 NAC domain (Arabidopsis thaliana, UniProt Q9XIN7 14-156).
T7 sequence: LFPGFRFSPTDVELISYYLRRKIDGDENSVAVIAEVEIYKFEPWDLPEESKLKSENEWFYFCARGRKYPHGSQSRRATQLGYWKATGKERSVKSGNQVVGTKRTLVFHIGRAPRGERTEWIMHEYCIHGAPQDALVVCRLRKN
In short, it runs like this:
as §1

The target in the next assay is T8, GST-SND1(1-203) (Arabidopsis thaliana, UniProt Q9LPI7 1-203).
T8 sequence: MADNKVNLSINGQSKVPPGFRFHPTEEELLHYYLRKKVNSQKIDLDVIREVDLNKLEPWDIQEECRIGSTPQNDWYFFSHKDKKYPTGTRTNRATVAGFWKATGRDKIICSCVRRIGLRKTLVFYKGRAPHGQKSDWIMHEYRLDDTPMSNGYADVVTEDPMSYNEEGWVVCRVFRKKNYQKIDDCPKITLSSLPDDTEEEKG
The gist of the method:
as §1

For the next assay, the target named is T9, GST-VND3 NAC domain (Arabidopsis thaliana, UniProt Q9FH59 12-162).
T9 sequence: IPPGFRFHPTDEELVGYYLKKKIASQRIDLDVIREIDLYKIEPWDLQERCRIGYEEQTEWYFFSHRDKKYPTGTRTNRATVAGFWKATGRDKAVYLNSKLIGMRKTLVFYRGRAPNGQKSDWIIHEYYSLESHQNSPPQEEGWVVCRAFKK
The gist of the method: as §1

For a further assay, the target named is T10, GST-VND7 NAC domain (Arabidopsis thaliana, UniProt Q9C8W9 9-158).
T10 sequence: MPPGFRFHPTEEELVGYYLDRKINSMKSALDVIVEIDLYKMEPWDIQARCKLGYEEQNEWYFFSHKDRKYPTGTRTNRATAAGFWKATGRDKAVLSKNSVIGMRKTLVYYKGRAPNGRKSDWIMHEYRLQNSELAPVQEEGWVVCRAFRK
The gist of the method:
as §1

Another assay has as its target T11, GST-NAP(1-166) (Arabidopsis thaliana, UniProt O49255 1-166).
T11 sequence: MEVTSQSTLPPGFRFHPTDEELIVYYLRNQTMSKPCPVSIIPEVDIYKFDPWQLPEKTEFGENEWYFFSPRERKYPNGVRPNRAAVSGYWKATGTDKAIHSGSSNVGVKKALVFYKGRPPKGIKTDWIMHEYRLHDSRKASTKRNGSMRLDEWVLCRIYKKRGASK
The gist of the method:
as §1

For the sequence TACGCCAA, the binding signal came to 0.413 E-score with GST-ANAC092(1-176); 0.0645 E-score in the assay with GST-NTL6(1-168); 0.0981 E-score with GST-ANAC019 NAC domain; 0.172 E-score with GST-ANAC055(1-171); 0.309 E-score with GST-ATAF1 NAC domain; 0.439 E-score in assay [1]. Further, the binding signal amounted to 0.251 E-score in the assay with GST-NST2(1-184); 0.0846 E-score with GST-NTL8 NAC domain; 0.454 E-score in the assay with GST-SND1(1-203); 0.171 E-score in the assay with GST-VND3 NAC domain; 0.244 E-score with GST-VND7 NAC domain.
As to AAACGTAA, the binding signal amounted to 0.261 E-score with GST-ANAC092(1-176); 0.216 E-score with GST-NTL6(1-168); 0.268 E-score with GST-ANAC019 NAC domain; 0.325 E-score in the assay with GST-ANAC055(1-171); 0.296 E-score in the assay with GST-ATAF1 NAC domain; 0.378 E-score in assay [1]. For the same sequence, the binding signal is 0.294 E-score in the assay with GST-NAP(1-166); 0.302 E-score in the assay with GST-NST2(1-184); 0.154 E-score with GST-NTL8 NAC domain; 0.435 E-score with GST-SND1(1-203); 0.344 E-score with GST-VND3 NAC domain; 0.294 E-score in the assay with GST-VND7 NAC domain.
For GTTCCTTA, the binding signal turned out to be 0.136 E-score with GST-ANAC092(1-176); 0.458 E-score in the assay with GST-NTL6(1-168); 0.141 E-score with GST-ANAC019 NAC domain; 0.0564 E-score with GST-ANAC055(1-171); 0.151 E-score with GST-ATAF1 NAC domain; 0.237 E-score in assay [1]. The binding signal with GST-NAP(1-166) turned out to be 0.117 E-score; with GST-NST2(1-184), 0.139 E-score; in the assay with GST-NTL8 NAC domain it was 0.329 E-score; with GST-SND1(1-203), 0.376 E-score; with GST-VND3 NAC domain, 0.249 E-score; with GST-VND7 NAC domain, 0.147 E-score.
As for ACGTAACA, the binding signal in the assay with GST-ANAC092(1-176) was 0.438 E-score; in the assay with GST-NTL6(1-168) it was 0.133 E-score; in the assay with GST-ANAC019 NAC domain, 0.389 E-score; in the assay with GST-ANAC055(1-171), 0.413 E-score; with GST-ATAF1 NAC domain, 0.365 E-score; in [1], 0.426 E-score. Moreover, the binding signal with GST-NAP(1-166) was 0.417 E-score; in the assay with GST-NST2(1-184), 0.345 E-score; with GST-NTL8 NAC domain, 0.205 E-score; with GST-SND1(1-203) it was 0.409 E-score; in the assay with GST-VND3 NAC domain, 0.41 E-score; with GST-VND7 NAC domain, 0.419 E-score.
For the sequence CGAAGTAA, the binding signal with GST-ANAC092(1-176) is 0.199 E-score; with GST-NTL6(1-168) it was 0.448 E-score; in the assay with GST-ANAC019 NAC domain, 0.128 E-score; with GST-ANAC055(1-171) it was 0.143 E-score; with GST-ATAF1 NAC domain it was 0.23 E-score; in assay [1] it was 0.279 E-score. The binding signal in the assay with GST-NST2(1-184) was 0.223 E-score; with GST-NTL8 NAC domain it was 0.416 E-score; in the assay with GST-SND1(1-203), 0.303 E-score; with GST-VND3 NAC domain it was 0.138 E-score; in the assay with GST-VND7 NAC domain, 0.19 E-score.
As for GAAGGAAC, the binding signal was determined as 0.189 E-score with GST-ANAC092(1-176); 0.445 E-score in the assay with GST-NTL6(1-168); 0.172 E-score in the assay with GST-ANAC019 NAC domain; 0.172 E-score with GST-ANAC055(1-171); 0.0557 E-score in the assay with GST-ATAF1 NAC domain; 0.204 E-score in [1]. Also, the binding signal with GST-NAP(1-166) was 0.148 E-score; with GST-NST2(1-184) it was 0.249 E-score; in the assay with GST-NTL8 NAC domain, 0.45 E-score; with GST-SND1(1-203), 0.337 E-score; with GST-VND3 NAC domain it was 0.114 E-score; with GST-VND7 NAC domain it was 0.181 E-score.
CACACGCA: the binding signal with GST-ANAC092(1-176) was determined as 0.453 E-score; with GST-NTL6(1-168) it was 0.0743 E-score; in the assay with GST-ANAC019 NAC domain, 0.389 E-score; with GST-ANAC055(1-171), 0.321 E-score; with GST-ATAF1 NAC domain, 0.248 E-score; in [1], 0.47 E-score. For the same sequence, the binding signal with GST-NAP(1-166) stood at 0.375 E-score; in the assay with GST-NST2(1-184) it was 0.229 E-score; with GST-NTL8 NAC domain it was 0.141 E-score; with GST-SND1(1-203) it was 0.327 E-score; with GST-VND3 NAC domain it was 0.375 E-score; with GST-VND7 NAC domain, 0.353 E-score.
